Experimental data as given in article PMC7819943, “Rice protein-binding microarrays: a tool to detect cis-acting elements near promoter regions in rice”.
The full ranking holds about 39,000 sequences; the median of “fluorescence intensity (a.u.)” is about 4,300, and the highest 2% start at about 39,000. For the sample, the highest values were picked, then their nearest neighbours and some sequences at random.

The sequences below were run against T1, OsSMF1 (Oryza sativa, UniProt Q6ZLB0 1-436) (assay: protein-binding microarray (RPBM); PBS, 2% BSA, 51.3 ng/ul salmon testes DNA, 50 uM zinc acetate, 200 nM TF, 25 C, 1 h; high values mean tight binding). Settings: protein: recombinant; tags: N-terminal polyhistidine and DsRed monomer fusion (pET32a); chain copies: 2; label: CyDye5-dUTP incorporated in the synthesized complementary strand; 3' TTTTT single-stranded linker to array surface; dsDNA, one strand shown.
T1 sequence: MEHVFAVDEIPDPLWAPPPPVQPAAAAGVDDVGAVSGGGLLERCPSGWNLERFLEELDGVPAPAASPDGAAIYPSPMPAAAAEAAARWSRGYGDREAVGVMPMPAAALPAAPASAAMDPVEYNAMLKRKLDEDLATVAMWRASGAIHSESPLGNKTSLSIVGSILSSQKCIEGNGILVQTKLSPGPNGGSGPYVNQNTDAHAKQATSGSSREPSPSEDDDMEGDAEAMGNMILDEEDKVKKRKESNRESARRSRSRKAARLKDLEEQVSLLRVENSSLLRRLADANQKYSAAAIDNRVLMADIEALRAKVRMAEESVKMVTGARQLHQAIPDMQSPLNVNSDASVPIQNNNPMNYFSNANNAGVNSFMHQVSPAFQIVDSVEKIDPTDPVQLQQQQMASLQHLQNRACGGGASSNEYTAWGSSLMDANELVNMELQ
In short: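 Binding signal here means per-feature fluorescence intensity in arbitrary units. The values were read on an Axon 4000B scanner after a custom Agilent array, double-stranded by primer extension with Cy5-dUTP, was incubated with 200 nM protein at 25 °C for 1 h in PBS with 2% BSA, salmon testes DNA and 50 µM zinc acetate, then washed. The proteins were transcription factors with an N-terminal polyhistidine tag and DsRed, expressed in E. coli BL21-CodonPlus and purified on Ni–NTA.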

Question: How did the binding signal turn out when “TTTCTGTGACGGCCCGCGTAGCTTCGGAGGAAGCGACCACCGGAGTCACCTAGTGCAG” was run?
Answer: Its binding signal is 47700 fluorescence intensity (a.u.).

Question: “CTATAAACTTAGTTAAACTAAAGCTGCTATTTAACTTTGACGGAGTCACCTAGTGCAG” was tested. Which binding signal did it give?
Answer: Its binding signal is 3280 fluorescence intensity (a.u.).

Question: How did the binding signal turn out when “TCAAGATCCAACAGCTTGTCTCGTGCTCGTCACAGCTTCTCGGAGTCACCTAGTGCAG” was run?
Answer: Its binding signal is 3230 fluorescence intensity (a.u.).

Question: For “GGCAGGACGGCAGGAGGCCTGTTCGCTTGAGGTGTCTAGCCGGAGTCACCTAGTGCAG”, which binding signal is on record?
Answer: The binding signal was 39800 fluorescence intensity (a.u.).

Question: For “GAGCAGCCAGCTCGCCAAGCCTAGCCATTCTTGATCTCTTCGGAGTCACCTAGTGCAG”, which binding signal is on record?
Answer: Its binding signal is 3280 fluorescence intensity (a.u.).

Question: How did the binding signal turn out when “CACGTGGGACGAAAACTAGGTCAACATCGCCACGTCAGCGCGGAGTCACCTAGTGCAG” was run?
Answer: Its binding signal is 45900 fluorescence intensity (a.u.).

Question: Which binding signal does the source give for “CCCGAAGCGGATTCGCGCACGGAAACCCACAGTCGATTCTCGGAGTCACCTAGTGCAG” here?
Answer: Its binding signal is 3590 fluorescence intensity (a.u.).

Question: With “ATTGCCACGTAGGCGCCACGTGGCGCCACATCAGCAAAACCGGAGTCACCTAGTGCAG” as the sequence, how does the binding signal read?
Answer: Its binding signal is 40700 fluorescence intensity (a.u.).

Question: Which binding signal does the source give for “CCGTACTCATAAAGGAAGTCGTTTTGGACAGCATCACGGTCGGAGTCACCTAGTGCAG” here?
Answer: Its binding signal is 4170 fluorescence intensity (a.u.).

Question: “TGTCATAAATTGTACCGACATGATACACATGTCCGATACTCGGAGTCACCTAGTGCAG” was tested. Which binding signal did it give?
Answer: The binding signal was 39400 fluorescence intensity (a.u.).

Question: How did the binding signal turn out when “GCCCAAAGAAAGAAGGAGGTGGACACGTGGGAGATCTGCGCGGAGTCACCTAGTGCAG” was run?
Answer: The binding signal was 11200 fluorescence intensity (a.u.).

Question: For “AAGTCCTCCCACAAGTCAACCAACCAAAACCACGTCCAAACGGAGTCACCTAGTGCAG”, which binding signal is on record?
Answer: The binding signal was 3420 fluorescence intensity (a.u.).

Question: For “AGCTGGTGATGAGCAGCGTCACCAATTCTTCCTGGACGCCCGGAGTCACCTAGTGCAG”, which binding signal is on record?
Answer: The binding signal was 4190 fluorescence intensity (a.u.).

Question: “ATCAGCAACAATCAGGCTCCTGTGCGGTAAGTCCAACATTCGGAGTCACCTAGTGCAG” was tested. Which binding signal did it give?
Answer: Its binding signal is 6700 fluorescence intensity (a.u.).

Question: For “TATTTCTTCACCTTTAGTCATGTCACCTCTCACTTCACACCGGAGTCACCTAGTGCAG”, which binding signal is on record?
Answer: Its binding signal is 5120 fluorescence intensity (a.u.).

Question: For “TTTTGGGCCTCCTGTGACCTACATGGGCCGCACTTCTTTCCGGAGTCACCTAGTGCAG”, which binding signal is on record?
Answer: The binding signal was 25900 fluorescence intensity (a.u.).

Question: With “TAATTCAGCTTAATAAATTCGTCCAGCTGTTTACTGACTGCGGAGTCACCTAGTGCAG” as the sequence, how does the binding signal read?
Answer: The binding signal was 52800 fluorescence intensity (a.u.).

Question: Which binding signal does the source give for “ATTTCCAGTAAAAGTGGCATTGTTCAGACTTCAGTCATTACGGAGTCACCTAGTGCAG” here?
Answer: Its binding signal is 3530 fluorescence intensity (a.u.).

Question: For “GTTGGAACAATTAATGTGCTGCAGGCAATAACAATCCAGTCGGAGTCACCTAGTGCAG”, which binding signal is on record?
Answer: Its binding signal is 48700 fluorescence intensity (a.u.).

Question: Which binding signal does the source give for “CCGTCTTTTCTTTCTTCACGCCAGCGTCGCCGTGGTCAAGCGGAGTCACCTAGTGCAG” here?
Answer: The binding signal was 3650 fluorescence intensity (a.u.).

Question: How did the binding signal turn out when “TTTTCGATATATAATTGCCACGTAAGCGTCACGTCAATGCCGGAGTCACCTAGTGCAG” was run?
Answer: The binding signal was 34300 fluorescence intensity (a.u.).

Question: For “AAGGTGATAGGGTCTCAAGTACGTCATTATGAATGTAAATCGGAGTCACCTAGTGCAG”, which binding signal is on record?
Answer: Its binding signal is 3910 fluorescence intensity (a.u.).

Question: “TTGGGAGGGAGAGTGGTAAAGGGTGCTGGGGCTTTGGCTGCGGAGTCACCTAGTGCAG” was tested. Which binding signal did it give?
Answer: Its binding signal is 4250 fluorescence intensity (a.u.).

Question: For “TTGGCGGTGATCGAGGTTAGACATCTCACCGTCAATCTTGCGGAGTCACCTAGTGCAG”, which binding signal is on record?
Answer: Its binding signal is 3180 fluorescence intensity (a.u.).

Question: How did the binding signal turn out when “TTAGCTGGGATGAATTGGGAATGGCTGATGATTCATTGCTCGGAGTCACCTAGTGCAG” was run?
Answer: The binding signal was 3790 fluorescence intensity (a.u.).

Question: With “ATTCAGTGCAGCAGCTGCAGGCCAAGCAGGCAGCACAGCACGGAGTCACCTAGTGCAG” as the sequence, how does the binding signal read?
Answer: The binding signal was 3610 fluorescence intensity (a.u.).

Question: For “AATTGATTTCTCTATAGACAAATAGGGAATGCCAGATTGACGGAGTCACCTAGTGCAG”, which binding signal is on record?
Answer: Its binding signal is 20100 fluorescence intensity (a.u.).

Question: For “TTTGGCATACCTGGAGCAGATCAGGCAGCACATGGCGAGGCGGAGTCACCTAGTGCAG”, which binding signal is on record?
Answer: Its binding signal is 25600 fluorescence intensity (a.u.).

Question: Which binding signal does the source give for “GTTCTGTCTTAACCTGCTTTCATATTAATTGTTAAAGTTGCGGAGTCACCTAGTGCAG” here?
Answer: The binding signal was 3280 fluorescence intensity (a.u.).

Question: Which binding signal does the source give for “TGGAGAGGGAACCAACAACAAACAACCAGCTGCCTCGCCGCGGAGTCACCTAGTGCAG” here?
Answer: Its binding signal is 47200 fluorescence intensity (a.u.).

Question: For “CGGTTGAATTGTTCTTGGCATCATCGGGTGTAACCGTGTACGGAGTCACCTAGTGCAG”, which binding signal is on record?
Answer: Its binding signal is 3350 fluorescence intensity (a.u.).

Question: With “ACGTTTACTCCCAGTACACACAAGACACTACTAGCTTAGACGGAGTCACCTAGTGCAG” as the sequence, how does the binding signal read?
Answer: Its binding signal is 3420 fluorescence intensity (a.u.).

Question: For “CGCTGCTGAGTGCTGACTCCTTCGCCCTCCTCCTCACTTTCGGAGTCACCTAGTGCAG”, which binding signal is on record?
Answer: The binding signal was 7650 fluorescence intensity (a.u.).

Question: With “TTCATATCATATACGTACACGTGGAATAATTTGTAATTATCGGAGTCACCTAGTGCAG” as the sequence, how does the binding signal read?
Answer: The binding signal was 9010 fluorescence intensity (a.u.).

Question: “CAAATGCAGAAAAGATAATCTCCTTTCTCTCTCTATTAAACGGAGTCACCTAGTGCAG” was tested. Which binding signal did it give?
Answer: The binding signal was 31100 fluorescence intensity (a.u.).

Question: Which binding signal does the source give for “CGGTCCGGGCGATTTGACCGGTCAAAAGGCGTGGCCACGACGGAGTCACCTAGTGCAG” here?
Answer: Its binding signal is 3850 fluorescence intensity (a.u.).

Question: For “ATATCCATATCAAATTAAGCCAGGTTTGTAATTAATAACTCGGAGTCACCTAGTGCAG”, which binding signal is on record?
Answer: Its binding signal is 9630 fluorescence intensity (a.u.).

Question: Which binding signal does the source give for “CGAGTTTAGAATCCACACCATGATTACATGTAAACAACGTCGGAGTCACCTAGTGCAG” here?
Answer: Its binding signal is 44700 fluorescence intensity (a.u.).

Question: How did the binding signal turn out when “TACAGCGTCATTGCAAGAATGGTGACGGGGTTTGAGGTTGCGGAGTCACCTAGTGCAG” was run?
Answer: The binding signal was 6110 fluorescence intensity (a.u.).

Question: “AAGAGACCTGTTTATTAGCGTCACTGACAGTCGTTGTCACCGGAGTCACCTAGTGCAG” was tested. Which binding signal did it give?
Answer: The binding signal was 3660 fluorescence intensity (a.u.).

Question: Which binding signal does the source give for “CTGCAGTACAACAAACATGATAGTACTTGAAATCATCTTGCGGAGTCACCTAGTGCAG” here?
Answer: Its binding signal is 27400 fluorescence intensity (a.u.).

Question: “CGCAGCCCGAGCCCGCCGTATTCCACGTCGACGCTGTCGTCGGAGTCACCTAGTGCAG” was tested. Which binding signal did it give?
Answer: Its binding signal is 5720 fluorescence intensity (a.u.).
